Among the data in the supplement of paper PMC10849652 are log2 fold change values, retold here.

The full data set covers some 7,900 targets. This sample favours those with a hit. About 0.6% of all pairs of compound and target were hits. A number with no mark means an inactive call.

UniProt Q16513, sequence (Q16513 whole entry, looked up): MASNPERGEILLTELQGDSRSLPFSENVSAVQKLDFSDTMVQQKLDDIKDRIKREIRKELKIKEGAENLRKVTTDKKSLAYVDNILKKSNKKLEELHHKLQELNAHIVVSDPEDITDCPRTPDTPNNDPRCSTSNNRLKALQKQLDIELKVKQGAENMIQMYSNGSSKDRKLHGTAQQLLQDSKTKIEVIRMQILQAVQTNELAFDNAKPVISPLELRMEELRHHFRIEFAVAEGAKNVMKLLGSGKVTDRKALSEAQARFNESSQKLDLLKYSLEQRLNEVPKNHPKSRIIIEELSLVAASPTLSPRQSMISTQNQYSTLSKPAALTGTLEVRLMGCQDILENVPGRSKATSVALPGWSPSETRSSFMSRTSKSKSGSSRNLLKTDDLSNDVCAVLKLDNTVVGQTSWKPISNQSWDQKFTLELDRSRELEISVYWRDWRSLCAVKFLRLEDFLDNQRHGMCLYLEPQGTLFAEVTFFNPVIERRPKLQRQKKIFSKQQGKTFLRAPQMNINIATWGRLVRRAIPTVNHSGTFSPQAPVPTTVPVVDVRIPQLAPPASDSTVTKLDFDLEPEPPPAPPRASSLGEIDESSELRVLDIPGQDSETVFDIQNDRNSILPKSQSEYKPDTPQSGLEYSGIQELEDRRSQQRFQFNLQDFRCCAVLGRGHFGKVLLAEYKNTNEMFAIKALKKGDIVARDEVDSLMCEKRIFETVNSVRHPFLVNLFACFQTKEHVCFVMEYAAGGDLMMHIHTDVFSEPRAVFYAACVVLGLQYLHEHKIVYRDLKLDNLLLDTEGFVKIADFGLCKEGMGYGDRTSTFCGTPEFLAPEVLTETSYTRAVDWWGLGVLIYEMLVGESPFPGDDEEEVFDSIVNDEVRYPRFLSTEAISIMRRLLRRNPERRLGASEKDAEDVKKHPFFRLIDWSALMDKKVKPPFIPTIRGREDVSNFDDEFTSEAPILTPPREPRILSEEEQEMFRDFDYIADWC
UniProt O15067, sequence (O15067 whole entry, looked up): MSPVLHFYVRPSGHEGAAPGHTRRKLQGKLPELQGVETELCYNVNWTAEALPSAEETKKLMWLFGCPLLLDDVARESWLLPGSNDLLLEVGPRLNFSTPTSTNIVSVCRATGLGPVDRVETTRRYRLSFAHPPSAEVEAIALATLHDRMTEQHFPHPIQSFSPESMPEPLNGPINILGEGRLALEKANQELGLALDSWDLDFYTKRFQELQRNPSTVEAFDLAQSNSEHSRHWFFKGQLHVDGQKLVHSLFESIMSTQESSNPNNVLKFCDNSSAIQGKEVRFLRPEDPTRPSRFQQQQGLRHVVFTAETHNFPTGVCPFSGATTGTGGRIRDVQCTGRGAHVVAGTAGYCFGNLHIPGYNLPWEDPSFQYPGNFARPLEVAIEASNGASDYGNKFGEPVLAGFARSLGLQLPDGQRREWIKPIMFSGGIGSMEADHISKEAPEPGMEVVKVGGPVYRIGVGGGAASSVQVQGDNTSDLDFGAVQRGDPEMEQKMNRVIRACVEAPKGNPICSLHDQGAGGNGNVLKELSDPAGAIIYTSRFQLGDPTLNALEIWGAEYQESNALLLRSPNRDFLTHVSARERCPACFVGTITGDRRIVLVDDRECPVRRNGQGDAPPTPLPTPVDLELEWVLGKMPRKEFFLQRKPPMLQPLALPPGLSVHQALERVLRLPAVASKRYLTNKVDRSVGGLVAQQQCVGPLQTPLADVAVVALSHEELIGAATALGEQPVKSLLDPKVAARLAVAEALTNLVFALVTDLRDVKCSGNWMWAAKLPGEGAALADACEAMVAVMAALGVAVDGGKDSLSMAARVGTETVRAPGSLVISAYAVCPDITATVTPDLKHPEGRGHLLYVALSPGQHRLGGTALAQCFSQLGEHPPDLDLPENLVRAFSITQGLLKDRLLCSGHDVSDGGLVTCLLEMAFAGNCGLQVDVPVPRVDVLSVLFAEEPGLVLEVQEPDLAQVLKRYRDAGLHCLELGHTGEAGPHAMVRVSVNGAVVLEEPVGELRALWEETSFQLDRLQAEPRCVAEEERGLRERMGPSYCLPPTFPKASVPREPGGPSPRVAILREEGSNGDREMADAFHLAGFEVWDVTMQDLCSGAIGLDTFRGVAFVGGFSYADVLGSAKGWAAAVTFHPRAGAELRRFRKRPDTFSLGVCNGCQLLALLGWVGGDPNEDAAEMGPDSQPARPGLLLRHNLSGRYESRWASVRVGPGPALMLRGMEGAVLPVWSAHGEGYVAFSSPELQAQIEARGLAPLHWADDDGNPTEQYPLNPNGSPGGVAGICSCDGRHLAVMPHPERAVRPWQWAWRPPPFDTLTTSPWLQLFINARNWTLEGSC
UniProt Q6P4A8, sequence (Q6P4A8 whole entry, looked up): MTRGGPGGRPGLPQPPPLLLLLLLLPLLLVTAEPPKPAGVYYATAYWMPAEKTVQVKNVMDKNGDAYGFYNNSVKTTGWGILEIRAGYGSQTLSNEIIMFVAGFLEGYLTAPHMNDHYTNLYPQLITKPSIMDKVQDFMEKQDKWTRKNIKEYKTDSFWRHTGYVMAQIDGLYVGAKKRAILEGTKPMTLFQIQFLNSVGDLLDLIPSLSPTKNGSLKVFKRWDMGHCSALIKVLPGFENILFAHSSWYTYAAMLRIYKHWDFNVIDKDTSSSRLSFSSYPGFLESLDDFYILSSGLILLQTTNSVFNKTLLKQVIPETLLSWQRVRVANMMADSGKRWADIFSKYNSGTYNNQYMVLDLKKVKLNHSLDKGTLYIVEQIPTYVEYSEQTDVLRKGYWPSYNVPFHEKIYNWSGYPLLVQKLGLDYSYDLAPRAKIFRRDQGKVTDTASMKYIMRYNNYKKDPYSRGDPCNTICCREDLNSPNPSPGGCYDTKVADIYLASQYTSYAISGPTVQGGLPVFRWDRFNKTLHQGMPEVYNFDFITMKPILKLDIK
UniProt Q9UHX1, sequence (Q9UHX1 whole entry, looked up): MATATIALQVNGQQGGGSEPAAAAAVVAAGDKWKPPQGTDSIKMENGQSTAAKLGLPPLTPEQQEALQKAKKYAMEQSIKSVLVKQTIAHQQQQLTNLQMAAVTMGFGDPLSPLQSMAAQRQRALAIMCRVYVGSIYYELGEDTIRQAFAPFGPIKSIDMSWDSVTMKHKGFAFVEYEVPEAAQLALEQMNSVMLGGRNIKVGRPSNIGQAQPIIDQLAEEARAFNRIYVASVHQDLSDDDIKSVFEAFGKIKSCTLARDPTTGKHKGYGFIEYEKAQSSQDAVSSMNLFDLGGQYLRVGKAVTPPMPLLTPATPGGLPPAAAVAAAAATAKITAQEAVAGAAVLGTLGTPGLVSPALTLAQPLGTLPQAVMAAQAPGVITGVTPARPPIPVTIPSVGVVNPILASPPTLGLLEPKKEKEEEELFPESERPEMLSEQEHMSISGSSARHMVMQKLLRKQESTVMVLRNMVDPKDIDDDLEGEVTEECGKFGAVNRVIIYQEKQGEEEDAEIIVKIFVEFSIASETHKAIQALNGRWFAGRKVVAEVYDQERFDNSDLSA
UniProt O15162, sequence (O15162 whole entry, looked up): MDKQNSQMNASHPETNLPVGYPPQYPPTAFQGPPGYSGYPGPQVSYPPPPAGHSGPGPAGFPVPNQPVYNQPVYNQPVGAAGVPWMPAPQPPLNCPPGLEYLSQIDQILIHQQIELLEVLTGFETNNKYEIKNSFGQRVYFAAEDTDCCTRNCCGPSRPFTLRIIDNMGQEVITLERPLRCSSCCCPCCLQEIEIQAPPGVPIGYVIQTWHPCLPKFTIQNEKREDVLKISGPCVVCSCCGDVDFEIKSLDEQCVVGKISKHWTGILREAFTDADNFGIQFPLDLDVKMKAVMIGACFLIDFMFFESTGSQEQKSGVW
UniProt P54619, sequence (P54619 whole entry, looked up): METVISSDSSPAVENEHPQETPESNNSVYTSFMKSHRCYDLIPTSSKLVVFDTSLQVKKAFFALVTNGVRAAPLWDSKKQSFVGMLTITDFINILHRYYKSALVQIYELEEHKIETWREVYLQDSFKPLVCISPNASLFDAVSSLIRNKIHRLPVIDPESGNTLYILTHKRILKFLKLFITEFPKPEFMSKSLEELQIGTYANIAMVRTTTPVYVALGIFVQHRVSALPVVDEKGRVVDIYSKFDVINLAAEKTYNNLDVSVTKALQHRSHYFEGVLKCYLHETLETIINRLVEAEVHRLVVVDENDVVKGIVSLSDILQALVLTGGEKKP
UniProt P62195, sequence (P62195 whole entry, looked up): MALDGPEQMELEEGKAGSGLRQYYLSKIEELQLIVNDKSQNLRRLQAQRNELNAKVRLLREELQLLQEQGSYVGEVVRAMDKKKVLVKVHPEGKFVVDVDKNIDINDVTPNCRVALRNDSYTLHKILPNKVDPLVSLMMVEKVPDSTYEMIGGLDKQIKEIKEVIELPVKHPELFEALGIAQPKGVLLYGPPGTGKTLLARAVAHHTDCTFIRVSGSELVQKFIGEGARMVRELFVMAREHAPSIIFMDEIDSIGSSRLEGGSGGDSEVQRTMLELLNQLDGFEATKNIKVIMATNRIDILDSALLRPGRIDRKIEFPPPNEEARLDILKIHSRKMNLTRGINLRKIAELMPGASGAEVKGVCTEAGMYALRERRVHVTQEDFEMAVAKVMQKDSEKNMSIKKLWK
UniProt Q16401, sequence (Q16401 whole entry, looked up): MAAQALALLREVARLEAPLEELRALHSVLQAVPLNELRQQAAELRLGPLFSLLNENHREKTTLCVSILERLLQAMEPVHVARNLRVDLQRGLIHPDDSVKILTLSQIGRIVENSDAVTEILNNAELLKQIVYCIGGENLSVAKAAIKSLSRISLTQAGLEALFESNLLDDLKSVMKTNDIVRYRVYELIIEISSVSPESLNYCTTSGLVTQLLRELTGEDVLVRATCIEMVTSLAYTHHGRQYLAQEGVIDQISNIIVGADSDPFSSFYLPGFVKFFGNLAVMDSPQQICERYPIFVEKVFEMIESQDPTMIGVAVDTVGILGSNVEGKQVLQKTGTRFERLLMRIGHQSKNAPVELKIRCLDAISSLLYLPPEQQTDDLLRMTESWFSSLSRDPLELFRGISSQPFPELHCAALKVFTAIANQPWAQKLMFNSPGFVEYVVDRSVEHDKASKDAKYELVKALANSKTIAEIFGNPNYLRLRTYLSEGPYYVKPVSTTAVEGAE

Compound in this experiment: c1cn2cc(-c3ccc4cn[nH]c4c3)nc(Nc3ccc(N4CCOCC4)cc3)c2n1 [entospletinib]
Description: log2 fold change, soluble protein after heating vs DMSO (PISA); higher = thermal stabilisation; K562 cells, 10 uM, 30 min; active = over 0.2 and 3.5 SD of the protein, either way, in both replicates (recomputed). The procedure, abridged:
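Soluble protein was defined as the supernatant after 21,000xg for 90 min. It came from K562 cells at 2×10^6 cells/mL given 10 μM compound for 30 min, heated in aliquots for 3 min across 48°C-58°C, pooled, and extracted in PBS with 0.5% NP-40 at 4°C, and was quantified by TMTpro 16plex LC-MS/MS with equalised channel sums. Thermal stability against control samples, from duplicates, is reported as log2 fold change.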
Turning to PLBD1 (UniProt Q6P4A8), the log2 fold change is 0.011.

With PSD3 (UniProt Q9NYI0), the log2 fold change is -0.013.

As for PSMD5 (UniProt Q16401), the log2 fold change is 0.017.

Consider PDE4DIP (UniProt E9PS60), for which the log2 fold change was -0.01.

As for PTGES3 (UniProt Q15185), the log2 fold change was -0.005.

Consider PMPCB (UniProt O75439), for which the log2 fold change was -0.043.

On to PRKAR2B (UniProt P31323), for which the log2 fold change was -0.166.

PKN2 (UniProt Q16513): the log2 fold change is 0.007.

With POGZ (UniProt Q7Z3K3), the log2 fold change was 0.101.

In the case of PFAS (UniProt O15067), the log2 fold change is -0.399 (active).

On to PRKCQ (UniProt Q04759), for which the log2 fold change is 0.017.

Take PTPN23 (UniProt Q9H3S7): the log2 fold change is -0.031.

For the target POLR3B (UniProt Q9NW08), the log2 fold change is 0.

With PIP4K2B (UniProt P78356), the log2 fold change was -0.04.

Take PDCD4 (UniProt Q53EL6): the log2 fold change is -0.002.

Turning to PCBP2 (UniProt F8VRH0), the log2 fold change was -0.004.

For the target POLA1 (UniProt P09884), the log2 fold change was -0.106.

Consider PLSCR1 (UniProt O15162), for which the log2 fold change is -0.045.

Turning to PDPK1 (UniProt O15530), the log2 fold change was -0.037.

Turning to POLR2I (UniProt P36954), the log2 fold change was 0.306.

For PSMC5 (UniProt P62195), the log2 fold change was 0.005.

As for PRKAG1 isoform 3 (UniProt P54619), the log2 fold change is -0.018.

With PUF60 (UniProt Q9UHX1), the log2 fold change is -0.017.

PRG4 (UniProt Q92954): the log2 fold change is -0.006.
